Source: PubChem BioAssay (Tox21)
Results filed as inconclusive are left out. More than one record can exist for a structure, and the calls need not agree. Activity calls are given as the source filed them. Unless noted, calls follow the shape of the dose curve; as a rule, active = well fitted curve in the direction sought with a large enough effect in the repeat runs; inconclusive = weak or mixed curves; inactive = no such curve, though single readings can be large; an effect the other way counts as inactive or inconclusive.

Assays:
[1] = qHTS assay to identify small molecule antagonists of the thyroid receptor (TR) signaling pathway (AID 743065); conditions: GH3.TRE-Luc, T3-stimulated luciferase inhibition, 23.5 h; series mostly up to 70.3 µM; also: nearly all actives have a fitted effect of over 55% in size
In short: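 GH3.TRE-Luc rat pituitary cells (two TREs driving luciferase) were dosed with compound, then stimulated with 1 nM T3 (final) for 23.5 h at 37 C. ONE-Glo luminescence was the read-out, with CellTiter-Fluor fluorescence as the cytotoxicity counter-screen.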

[2] = test system: thyroid hormone receptor (rat, GH3 cells); assay: qHTS assay to identify small molecule agonists of the thyroid receptor (TR) signaling pathway (AID 743066; calls by dose curve); conditions: GH3.TRE-Luc cells, TR agonist luciferase, 24 h; series mostly up to 83.9 µM
[3] = qHTS assay to identify small molecule antagonists of the estrogen receptor alpha (ER-alpha) signaling pathway - cell viability counter screen (AID 743074; calls by dose curve;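 also: HEK293 cells carrying ER-alpha-UAS-bla reporter stimulated with 17beta-estradiol; nearly all actives have a fitted effect of over 45% in size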); conditions: ERalpha-bla HEK293 viability, CellTiter-Glo luminescence, 18 h; series mostly up to 69.4 µM
[4] = qHTS assay to identify small molecule antagonists of the estrogen receptor alpha (ER-alpha) signaling pathway using the BG1 cell line - cell viability counter screen (AID 743081); conditions: BG1Luc4E2 viability, CellTiter-Fluor, 22 h; series mostly up to 70.3 µM;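 also: compound given together with 17beta-estradiol as the ER stimulus; nearly all actives have a fitted effect of over 45% in size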
[5] = biological target: Aromatase (Homo sapiens) (UniProt P11511); assay: qHTS assay to identify aromatase inhibitors (AID 743083); conditions: MCF-7 aro ERE, testosterone-driven ERE luciferase, 24 h; series mostly up to 70.3 µM; also: nearly all actives have a fitted effect of over 55% in size
[6] = qHTS assay to identify aromatase inhibitors - cell viability counter screen (AID 743084); conditions: MCF-7 aro ERE viability, CellTiter-Fluor, 24 h; series mostly up to 70.3 µM;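 also: cells stimulated with testosterone during compound exposure; nearly all actives have a fitted effect of over 55% in size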
[7] = biological target: Aryl hydrocarbon receptor (Homo sapiens) (UniProt P35869); assay: qHTS assay to identify small molecule that activate the aryl hydrocarbon receptor (AhR) signaling pathway (AID 743085); conditions: HepG2 AhR-luc (HG2L7.5c1), luciferase, 24 h; series mostly up to 70.3 µM;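 also: HG2L7.5c1 human HepG2 liver cells with stably integrated DRE-driven firefly reporter; nearly all actives have a fitted effect of over 15% in size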
In short: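 Measured in HG2L7.5c1 cells: CellTiter-Fluor signal (30 min incubation, 37C) for viability, then luciferase luminescence (30 min, room temperature). Compound contact time was 24 h at 37C, following a 5 h pre-incubation.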

[8] = qHTS assay to identify small molecule that activate the aryl hydrocarbon receptor (AhR) signaling pathway - cell viability counter screen (AID 743086); conditions: HepG2-AhR-luc viability, CellTiter-Fluor, 24 h; series mostly up to 70.3 µM;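 also: HepG2 liver cells carrying the AhR DRE luciferase reporter; nearly all actives have a fitted effect of over 45% in size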
In short: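 HepG2-AhR-luc (HG2L7.5c1) cells, 4000/well, treated 24 h at 37 C with compound; viability measured as CellTiter-Fluor fluorescence after 30 min in the same wells as the luciferase read.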

[9] = biological target: Peroxisome proliferator-activated receptor gamma (Homo sapiens) (UniProt P37231); assay: qHTS assay to identify small molecule agonists of the peroxisome proliferator-activated receptor gamma (PPARg) signaling pathway (AID 743094; active = well fitted activation curve with a large enough effect in the signal ratio in the repeat runs, not every such curve was filed as active; the % refers to the signal ratio); conditions: HEK293H PPARg-UAS-bla, beta-lactamase FRET ratio, 17 h; series mostly up to 57 µM
In short: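 HEK293H PPARg-bla cells, 5 h settle at 37C/5% CO2; compound (DMSO) 17 h, 37C; B/G FRET substrate 1 h RT; fluorescence intensity read-out. qHTS format.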

[10] = qHTS assay to identify small molecule antagonists of the peroxisome proliferator-activated receptor gamma (PPARg) signaling pathway - cell viability counter screen (AID 743194); conditions: PPARg-bla HEK293H viability, CellTiter-Glo luminescence, 17 h, co-treated with 50 nM rosiglitazone; series mostly up to 62.6 µM; also: nearly all actives have a fitted effect of over 55% in size
In short: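 Cytotoxicity counter screen in PPARg-bla HEK293H cells, same wells as reporter assay. Compounds plus 50 nM rosiglitazone (final) for 17 h at 37 C, then viability read by CellTiter-Glo luminescence.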

[11] = qHTS assay for small molecule activators of the heat shock response signaling pathway - cell viability counter screen (AID 743209); conditions: HSE-bla HeLa viability, CellTiter-Glo luminescence, 5 h; series mostly up to 62.6 µM; also: nearly all actives have a fitted effect of over 50% in size
In short: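 HSE-bla HeLa; 1500 cells/well; overnight 37 C, 5% CO2; compound 5 h 37 C; LiveBLAzer B/G substrate 2.5 h RT; CellTiter-Glo 30 min RT; luminescence.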

[12] = qHTS assay for small molecule activators of the heat shock response signaling pathway (AID 743210; active = well fitted activation curve with a large enough effect in the signal ratio in the repeat runs, with a control signal flat, not every such curve was filed as active; the % refers to the signal ratio;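 also: HeLa cells with beta-lactamase reporter driven by heat shock elements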); conditions: HeLa HSE-bla reporter, beta-lactamase ratio, 5 h; series mostly up to 62.6 µM
In short: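 Following overnight attachment, HSE-bla HeLa cells received test compounds for 5 h at 37 C; beta-lactamase activity was then detected via FRET substrate fluorescence.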

[13] = qHTS assay to identify small molecule agonists of the peroxisome proliferator-activated receptor delta (PPARd) signaling pathway - cell viability counter screen (AID 743211); conditions: PPARd-bla HEK293H viability, CellTiter-Glo luminescence, 17 h; series mostly up to 62.6 µM; also: nearly all actives have a fitted effect of over 55% in size
In short: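 Following 5 h plating at 37 C and 5% CO2, PPARd UAS-bla HEK293H cells took up test compounds for 17 h. Viability was quantified by luminescence 30 min after CellTiter-Glo addition at room temperature.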

[14] = biological target: Peroxisome proliferator-activated receptor gamma (Homo sapiens) (UniProt P37231); assay: qHTS assay to identify small molecule antagonists of the peroxisome proliferator-activated receptor gamma (PPARg) signaling pathway (AID 743191; calls by dose curve; also: nearly all actives have a fitted effect of over 30% in size); conditions: HEK293H PPARg-UAS-bla, beta-lactamase ratio, antagonist, 17 h; series mostly up to 62.6 µM
In short: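 GeneBLAzer PPARg UAS-bla HEK293H cells, 5 h post-plating, exposed to compounds 17 h at 37C. LiveBLAzer B/G FRET substrate added for 1 h at room temperature; beta-lactamase reporter read by fluorescence intensity.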

[15] = qHTS assay for small molecule agonists of the antioxidant response element (ARE) signaling pathway (AID 743202; active = well fitted activation curve with a large enough effect in the signal ratio in the repeat runs, not every such curve was filed as active; the % refers to the signal ratio); conditions: HepG2 ARE-bla reporter, beta-lactamase FRET, 16 h; series mostly up to 73.3 µM
In short: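 HepG2 ARE-bla cells; 16 h treatment at 37 C; FRET-based beta-lactamase fluorescence read after 2 h substrate incubation at room temperature.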

[16] = qHTS assay for small molecule agonists of the antioxidant response element (ARE) signaling pathway - cell viability counter screen (AID 743203; calls by dose curve; also: nearly all actives have a fitted effect of over 55% in size); conditions: ARE-bla HepG2 viability, CellTiter-Glo luminescence, 16 h; series mostly up to 73.3 µM
In short: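 Luminescence read-out (CellTiter-Glo, 30 min at room temperature) measured cell viability in the same wells as the ARE beta-lactamase reporter. HepG2 ARE-bla cells were treated with compounds for 16 hrs at 37C/5% CO2.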

Measured: Potency

Sequence of Aromatase (Homo sapiens) (P11511 whole entry, looked up): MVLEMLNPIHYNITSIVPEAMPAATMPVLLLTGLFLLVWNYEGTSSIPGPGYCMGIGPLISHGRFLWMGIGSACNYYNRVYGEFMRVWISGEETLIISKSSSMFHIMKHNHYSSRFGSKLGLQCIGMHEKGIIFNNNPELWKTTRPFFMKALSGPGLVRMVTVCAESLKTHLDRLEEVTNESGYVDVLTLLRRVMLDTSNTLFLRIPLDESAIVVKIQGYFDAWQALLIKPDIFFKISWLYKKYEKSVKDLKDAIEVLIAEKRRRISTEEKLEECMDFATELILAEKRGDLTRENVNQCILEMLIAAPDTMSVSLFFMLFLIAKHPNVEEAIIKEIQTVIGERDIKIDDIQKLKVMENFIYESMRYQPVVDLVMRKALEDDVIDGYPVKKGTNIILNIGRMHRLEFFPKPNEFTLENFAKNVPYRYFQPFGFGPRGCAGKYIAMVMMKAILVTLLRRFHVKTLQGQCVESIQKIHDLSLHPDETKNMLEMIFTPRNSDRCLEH
Sequence of Peroxisome proliferator-activated receptor gamma (Homo sapiens) (P37231 whole entry, looked up): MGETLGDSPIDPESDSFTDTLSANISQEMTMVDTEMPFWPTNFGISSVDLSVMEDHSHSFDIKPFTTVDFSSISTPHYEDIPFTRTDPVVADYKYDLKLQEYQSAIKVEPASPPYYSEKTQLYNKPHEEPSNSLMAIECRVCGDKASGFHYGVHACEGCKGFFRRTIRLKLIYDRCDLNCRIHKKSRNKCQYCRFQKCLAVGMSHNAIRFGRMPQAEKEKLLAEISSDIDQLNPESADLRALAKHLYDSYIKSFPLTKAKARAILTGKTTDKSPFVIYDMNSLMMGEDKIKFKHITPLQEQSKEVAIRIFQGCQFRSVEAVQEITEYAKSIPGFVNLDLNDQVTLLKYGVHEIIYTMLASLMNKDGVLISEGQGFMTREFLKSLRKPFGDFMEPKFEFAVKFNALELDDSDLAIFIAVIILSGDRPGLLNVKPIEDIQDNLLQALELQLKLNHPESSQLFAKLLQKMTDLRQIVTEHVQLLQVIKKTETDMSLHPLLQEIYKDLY
Sequence of Aryl hydrocarbon receptor (Homo sapiens) (P35869 whole entry, looked up): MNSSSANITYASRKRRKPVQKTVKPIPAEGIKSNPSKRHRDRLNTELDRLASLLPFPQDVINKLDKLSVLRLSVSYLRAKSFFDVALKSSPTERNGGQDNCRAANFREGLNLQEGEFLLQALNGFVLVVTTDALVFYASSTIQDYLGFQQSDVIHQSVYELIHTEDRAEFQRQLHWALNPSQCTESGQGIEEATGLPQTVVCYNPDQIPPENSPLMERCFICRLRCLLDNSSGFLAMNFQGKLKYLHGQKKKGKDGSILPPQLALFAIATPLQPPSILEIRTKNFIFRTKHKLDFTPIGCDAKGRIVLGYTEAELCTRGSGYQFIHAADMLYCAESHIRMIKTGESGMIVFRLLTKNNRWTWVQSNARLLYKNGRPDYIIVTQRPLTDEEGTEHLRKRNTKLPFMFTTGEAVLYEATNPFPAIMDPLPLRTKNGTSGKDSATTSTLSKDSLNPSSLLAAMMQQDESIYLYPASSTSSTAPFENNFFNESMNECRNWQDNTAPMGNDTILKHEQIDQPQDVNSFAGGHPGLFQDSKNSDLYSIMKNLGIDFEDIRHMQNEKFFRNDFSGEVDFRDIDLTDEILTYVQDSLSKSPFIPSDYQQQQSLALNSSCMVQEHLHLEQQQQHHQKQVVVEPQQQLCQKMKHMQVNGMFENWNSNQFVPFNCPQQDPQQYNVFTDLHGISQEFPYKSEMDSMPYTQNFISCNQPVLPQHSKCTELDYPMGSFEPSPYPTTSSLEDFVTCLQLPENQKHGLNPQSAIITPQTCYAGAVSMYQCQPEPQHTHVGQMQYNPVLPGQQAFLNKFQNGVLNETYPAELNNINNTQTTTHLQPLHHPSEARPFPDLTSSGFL

C=C(C)[C@H]1CC=C(C)C(=O)C1
not listed: [14] | [15] | [16]
inactive: all other assays above

C=Cc1ccc(C)cc1
not listed: [3]
inactive: all other assays above

CCCCCCCCCCCCCCCC(=O)OC(C)C
not listed: [5] | [6] | [7] | [9] | [12] | [14]
inactive: all other assays above

O=C(O)/C=C/C(=O)O
inactive: [10] | [16] | [11] | [12] | [13]

N#Cc1ccccc1
not listed: [9] | [15]
inactive: all other assays above

N[C@H](Cc1c[nH]c2ccccc12)C(=O)O
not listed: [7] | [16]
inactive: all other assays above

COC(=O)c1cccnc1
not listed: [9] | [16]
inactive: all other assays above

O=C(O)CCCCCCCCC(=O)O
not listed: [9] | [16]
inactive: all other assays above

CN/C(=C\[N+](=O)[O-])NCCSCc1csc(CN(C)C)n1
not listed: [7] | [15]
inactive: all other assays above

COc1cc(OC)c(C(=O)CCCN2CCCC2)c(OC)c1
not listed: [9] | [16]
inactive: all other assays above

C=CCc1ccc(OC)c(OC)c1
not listed: [9] | [14]
inactive: all other assays above

O=S(=O)(O)c1ccccc1
not listed: [9] | [14] | [15] | [16]
inactive: all other assays above
